A short description of assay [1]: Nuclear factor erythroid 2-related factor 2/antioxidant responsive element (Nrf2/ARE) small molecule agonists: qHTS cell viability counter screen in human keratinocytes (AID 1919968; active means well fitted curve in the direction sought with a large enough effect in the repeat runs; an effect the other way counts as inactive or inconclusive; further: nearly all actives have a fitted effect of over 55% in size; further: potency means the concentration at half of the fitted maximal effect). A digest of the protocol:
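Viability counter-screen: KeratinoSens reporter cells, DMSO-delivered compounds, 23 h at 37 C, CellTiter-Fluor fluorescence.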

Assay [2] is described as follows: Nuclear factor erythroid 2-related factor 2/antioxidant responsive element (Nrf2/ARE) small molecule agonists: luciferase reporter gene qHTS assay in human keratinocytes (AID 1919969; further: nearly all actives have a fitted effect of over 35% in size; further: potency means the concentration at half of the fitted maximal effect). (A reporter such as luciferase makes a cellular process visible.)
Assay [3] deals with Gonadotropin-releasing hormone receptor (Homo sapiens) (UniProt P30968). Briefly: Human gonadotropin-releasing hormone receptor (GnRHR) small molecule agonists, calcium flux assay in GnRHR-HEK293 cells (AID 1920063). Further: nearly all actives have a fitted effect of over 35% in size. In a few lines: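 Tox21-format agonist screen using human GnRHR-expressing HEK293 cells and a fluorescent calcium dye; kinetic 3-min fluorescence reading after compound addition, 15-point concentration series run in triplicate.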
Chain of Gonadotropin-releasing hormone receptor (Homo sapiens) (P30968 whole entry, looked up): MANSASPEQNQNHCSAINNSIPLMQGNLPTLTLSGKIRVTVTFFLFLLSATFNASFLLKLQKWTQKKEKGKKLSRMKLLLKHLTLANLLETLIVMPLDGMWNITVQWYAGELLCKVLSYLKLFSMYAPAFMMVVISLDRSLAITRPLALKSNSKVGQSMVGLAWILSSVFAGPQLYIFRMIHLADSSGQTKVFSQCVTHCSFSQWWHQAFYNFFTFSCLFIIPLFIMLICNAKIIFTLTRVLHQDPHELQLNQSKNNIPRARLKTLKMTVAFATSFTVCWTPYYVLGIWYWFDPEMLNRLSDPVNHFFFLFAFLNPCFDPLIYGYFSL

For assay [4], the target named is KiSS-1 receptor (Homo sapiens) (UniProt Q969F8). Briefly: Human kisspeptin (KISS1R) small molecule agonists, calcium flux assay in KISS1R-HEK293 cells (AID 1920064; active means well fitted curve in the direction sought with a large enough effect in the repeat runs; an effect the other way counts as inactive or inconclusive). In a few lines:
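Intracellular calcium mobilization in KISS1R-HEK293 cells was recorded by fluorescence (Ex/Em 480/540) for 3 min following compound addition to cells pre-loaded 1 h with calcium dye.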

Assay [5] is described as follows: G protein-coupled receptor (GPCR) small molecule agonists, calcium flux assay: HEK293 wild type cell line counter screen (AID 1920065). A digest of the protocol:
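In this agonist-mode screen, ATP is the positive control and DMSO the vehicle. Cells grow 18 h before a 1 h dye incubation at 37 C; signal is taken at Ex/Em 480/540 over 3 min.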
(In general: Calcium assays in cells follow changes in intracellular calcium, usually with a dye or a luminescent sensor.)

Assay [6] in a line: p53 small molecule agonists, cell-based qHTS assay with human liver microsomes (AID 1963577). A digest of the protocol:
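Fluorescence of the beta-lactamase reporter in p53RE-bla cells, detected with LiveBLAzer substrate (2 h, room temperature, dark), served as the read-out after 16 h compound exposure at 37 C with human liver microsomes and NADPH, each 0.5 mg/mL final.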
A general note: qHTS replaces the single test concentration by a dilution series.

Assay [7] can be described thus: p53 small molecule agonists, cell-based qHTS assay with rat liver microsomes (AID 1963578). In a few lines: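 Cells carrying a p53 response element–beta-lactamase reporter were plated and rested 5 h, then dosed with compound in DMSO plus rat liver microsomes and NADPH, each at 0.5 mg/mL final. After 16 h at 37 C, LiveBLAzer substrate was added for 2 h.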
Assay [8] is described as follows: p53 small molecule agonists, cell-based qHTS assay with human liver microsomes: qHTS cell viability counter screen (AID 1963579). Further: nearly all actives have a fitted effect of over 45% in size. In a few lines: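 Cytotoxicity counter screen: p53RE-bla, 4,000 cells/well; 5 h settle, 37 C/5% CO2; cpd + HLM 0.5 mg/mL + NADPH 0.5 mg/mL (final); 16 h, 37 C; CellTiter-Glo, 30 min RT, luminescence.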
Assay [9] is described as follows: p53 small molecule agonists, cell-based qHTS assay with rat liver microsomes: qHTS cell viability counter screen (AID 1963580). Further: nearly all actives have a fitted effect of over 45% in size. A digest of the protocol: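 In HCT-116 cells carrying a p53 response element-bla reporter, compounds were metabolically activated in situ by rat liver microsomes with NADPH over 16 h. Cell ATP content then served as the cytotoxicity measure.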

Assay [10] is described as follows: p53 small molecule agonists, cell-based qHTS assay: qHTS cell viability counter screen (AID 1963581). Further: nearly all actives have a fitted effect of over 45% in size. In a few lines: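 Compounds are pinned onto HCT-116 p53RE-bla cells and left 16 h at 37 C. Following the reporter FRET read, ATP is quantified by CellTiter-Glo luminescence after 30 min at room temperature.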
A short description of assay [11]: p53 small molecule agonists, cell-based qHTS assay (AID 1963582; active means well fitted activation curve with a large enough effect in the signal ratio in the repeat runs, not every such curve was filed as active; the % refers to the signal ratio). A digest of the protocol: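 Agonist activity was scored from beta-lactamase FRET fluorescence in p53RE-bla cells treated 16 h at 37 C with compounds in DMSO, substrate incubation being 2 h at room temperature.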
Assay [12] has as its target 5-hydroxytryptamine receptor 2A (Homo sapiens) (UniProt P28223). Briefly: 5-hydroxytryptamine receptor 2A (HTR2A) small molecule antagonists, cell-based qHTS assay (AID 1963586). Further: nearly all actives have a fitted effect of over 45% in size. A digest of the protocol:
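Antagonist-mode intracellular calcium assay: DOI (4 nM) added after 5 min compound pre-incubation at room temperature to dye-loaded HTR2A-CHO cells. Fluorescence followed for 3 min, sampled every second.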

Assay [13] has the same target. The assay is described as follows: 5-hydroxytryptamine receptor 2A (HTR2A) small molecule agonists, cell-based qHTS assay (AID 1963587). Further: nearly all actives have a fitted effect of over 30% in size. A digest of the protocol: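 HTR2A-CHO cells, plated 18 h at 37 C/5% CO2, dye-loaded 1 h at 37 C; compounds in DMSO added by pin tool (agonist mode). Intracellular calcium flux read as kinetic fluorescence on FDSS over 2 min at 1 s intervals.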

Assay [14] addresses Muscarinic acetylcholine receptor M1 (Homo sapiens) (UniProt P11229). Briefly: Cholinergic receptor muscarinic 1 (CHRM1) small molecule antagonists, cell-based qHTS assay (AID 1963588). Further: nearly all actives have a fitted effect of over 40% in size. Further: potency means the concentration at half of the fitted maximal effect. A digest of the protocol:
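CHRM1-CHO calcium-flux assay, antagonist mode. Cells were seeded 18 h, dye-loaded 1 h at 37 C and given compound for 5 min at RT, then acetylcholine was added at 50nM. FDSS fluorescence was read 3 min; 15 concentrations, three runs.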

The target is the same in assay [15]. The assay is described as follows: Cholinergic receptor muscarinic 1 (CHRM1) small molecule agonists, cell-based qHTS assay (AID 1963589). Further: nearly all actives have a fitted effect of over 35% in size. In a few lines:
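Stable CHRM1-CHO cells (human receptor) were incubated 18 h, dye-loaded for 1 h at 37 C and exposed to test compounds for agonist activity, with calcium-dependent fluorescence followed kinetically.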

Assay [16] is described as follows: cAMP Responsive Elements (CRE) small molecule agonists, cell-based qHTS assay (AID 1963590). A digest of the protocol: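 FRET-based beta-lactamase readout (LiveBLAzer B/G, 2 h RT) quantified CRE activation in HEK 293T CRE-bla cells after 3 h treatment with DMSO-dissolved compounds.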
Assay [17] is described as follows: cAMP Responsive Elements (CRE) small molecule antagonists, cell-based qHTS assay (AID 1963591; active means well fitted inhibition curve with a large enough effect in the signal ratio in the repeat runs, not every such curve was filed as active; the % refers to the signal ratio). In a few lines: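 qHTS in CRE-bla HEK 293T cells: compound in DMSO, then 0.25 uM NKH477 (final), 3 h at 37 °C/5% CO2; beta-lactamase FRET read-out after 2 h substrate incubation.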
Assay [18] concerns the target Beta-2 adrenergic receptor (Homo sapiens) (UniProt P07550). The assay is described as follows: Adrenergic beta2 receptor (ADRB2) small molecule antagonists, cell-based qHTS assay (AID 1963592). Further: nearly all actives have a fitted effect of over 50% in size. Further: potency means the concentration at half of the fitted maximal effect. A digest of the protocol:
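Cells (CHO, stable ADRB2 overexpression) incubated 18-20hr at 37C; compounds added from DMSO; agonist mix (1nM isoproterenol, 100uM IBMX, 25uM Ro-20-1724) added; 0.5hr RT; d2-cAMP and anti-cAMP-cryptate added; 1hr RT; 665/615 nm read.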

In assay [19] the target is D(2) dopamine receptor (Homo sapiens) (UniProt P14416). Briefly: Dopamine D2 receptor (DRD2) small molecule antagonists, cell-based qHTS assay (AID 1963595; active means well fitted inhibition curve with a large enough effect in the signal ratio in the repeat runs, with a control signal flat; the % refers to the signal ratio). A digest of the protocol:
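Cells were plated and grown for 24 h at 37 °C. Ro20-1724 (0.1 mM final) went in first, then compound for 10 min. NKH477 (200 nM) with quinpirole (12 nM) followed for 30 min at RT, then HTRF detection reagents for 1 h.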

Assay [20] has the same target. The assay is described as follows: Dopamine D2 receptor (DRD2) small molecule agonists, cell-based qHTS assay (AID 1963594). Further: nearly all actives have a fitted effect of over 35% in size. In a few lines:
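HEK293 cells stably expressing DRD2 were cultured 24 h at 37 C, then given Ro20-1724 (0.1 mM final) and compounds for 10 min at room temperature. NKH477 (200nM) was then added for 30 min. cAMP was read by HTRF.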

Records with an inconclusive call do not appear. Activity calls are given as the source filed them. Unless noted, the call rests on the fitted dose curve.

Chain of Beta-2 adrenergic receptor (Homo sapiens) (P07550 whole entry, looked up): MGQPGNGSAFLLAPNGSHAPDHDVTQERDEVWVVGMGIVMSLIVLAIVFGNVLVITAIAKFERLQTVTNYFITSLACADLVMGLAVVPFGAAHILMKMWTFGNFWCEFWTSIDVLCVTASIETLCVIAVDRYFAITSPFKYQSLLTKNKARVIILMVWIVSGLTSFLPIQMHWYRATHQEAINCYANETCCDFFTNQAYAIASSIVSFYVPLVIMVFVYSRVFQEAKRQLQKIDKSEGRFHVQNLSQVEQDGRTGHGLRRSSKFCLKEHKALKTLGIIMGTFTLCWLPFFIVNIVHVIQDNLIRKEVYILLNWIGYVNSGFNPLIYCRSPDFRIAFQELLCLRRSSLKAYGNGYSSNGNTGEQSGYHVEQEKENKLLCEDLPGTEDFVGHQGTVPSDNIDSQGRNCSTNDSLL
Chain of KiSS-1 receptor (Homo sapiens) (Q969F8 whole entry, looked up): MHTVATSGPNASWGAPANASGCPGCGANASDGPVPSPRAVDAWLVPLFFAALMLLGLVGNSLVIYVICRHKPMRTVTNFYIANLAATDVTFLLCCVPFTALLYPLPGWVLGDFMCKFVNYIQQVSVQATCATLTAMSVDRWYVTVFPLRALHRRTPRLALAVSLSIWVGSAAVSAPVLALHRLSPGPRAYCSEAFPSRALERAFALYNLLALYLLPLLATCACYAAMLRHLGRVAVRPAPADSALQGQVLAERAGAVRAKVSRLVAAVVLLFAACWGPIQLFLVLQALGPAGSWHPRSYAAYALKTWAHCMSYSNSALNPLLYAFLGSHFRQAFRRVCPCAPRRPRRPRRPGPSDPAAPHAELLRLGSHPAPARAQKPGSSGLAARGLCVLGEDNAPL
Chain of D(2) dopamine receptor (Homo sapiens) (P14416 whole entry, looked up): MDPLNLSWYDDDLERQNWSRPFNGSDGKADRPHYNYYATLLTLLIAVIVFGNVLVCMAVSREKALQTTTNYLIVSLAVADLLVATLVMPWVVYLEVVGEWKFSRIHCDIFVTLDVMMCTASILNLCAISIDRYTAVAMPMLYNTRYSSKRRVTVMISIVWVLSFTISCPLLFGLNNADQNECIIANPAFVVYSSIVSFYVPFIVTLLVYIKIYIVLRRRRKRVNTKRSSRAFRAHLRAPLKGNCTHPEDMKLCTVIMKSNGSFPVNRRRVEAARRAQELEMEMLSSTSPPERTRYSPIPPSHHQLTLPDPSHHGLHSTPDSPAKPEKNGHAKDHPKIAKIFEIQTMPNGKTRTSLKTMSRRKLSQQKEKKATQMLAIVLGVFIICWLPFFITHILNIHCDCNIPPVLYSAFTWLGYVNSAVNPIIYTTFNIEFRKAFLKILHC
Chain of 5-hydroxytryptamine receptor 2A (Homo sapiens) (P28223 whole entry, looked up): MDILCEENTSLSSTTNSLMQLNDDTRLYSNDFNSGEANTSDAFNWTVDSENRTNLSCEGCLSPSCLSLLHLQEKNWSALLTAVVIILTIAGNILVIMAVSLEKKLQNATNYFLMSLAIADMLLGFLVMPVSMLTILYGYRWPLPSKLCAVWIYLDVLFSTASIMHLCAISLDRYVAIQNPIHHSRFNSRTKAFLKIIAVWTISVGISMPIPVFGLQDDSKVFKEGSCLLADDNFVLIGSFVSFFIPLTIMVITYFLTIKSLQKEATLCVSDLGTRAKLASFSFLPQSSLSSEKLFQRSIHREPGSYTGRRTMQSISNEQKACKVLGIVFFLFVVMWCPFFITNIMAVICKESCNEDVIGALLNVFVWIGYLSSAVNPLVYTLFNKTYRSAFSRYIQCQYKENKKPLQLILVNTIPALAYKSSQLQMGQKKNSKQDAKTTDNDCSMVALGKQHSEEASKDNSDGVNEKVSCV
Chain of Muscarinic acetylcholine receptor M1 (Homo sapiens) (P11229 whole entry, looked up): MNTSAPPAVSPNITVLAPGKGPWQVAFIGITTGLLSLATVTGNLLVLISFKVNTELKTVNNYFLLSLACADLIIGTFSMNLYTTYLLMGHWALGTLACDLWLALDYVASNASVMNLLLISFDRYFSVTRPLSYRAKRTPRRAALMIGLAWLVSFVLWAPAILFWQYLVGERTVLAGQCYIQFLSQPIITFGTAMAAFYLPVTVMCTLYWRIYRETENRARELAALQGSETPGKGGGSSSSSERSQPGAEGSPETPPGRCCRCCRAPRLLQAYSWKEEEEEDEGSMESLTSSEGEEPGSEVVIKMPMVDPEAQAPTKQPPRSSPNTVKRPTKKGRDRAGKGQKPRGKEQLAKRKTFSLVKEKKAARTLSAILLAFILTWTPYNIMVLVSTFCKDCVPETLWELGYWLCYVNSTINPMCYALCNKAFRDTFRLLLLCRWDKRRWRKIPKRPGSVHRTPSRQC

Consider `CC1=CCC2C(C1)C2(C)C` (stereo not given), for which the Potency entry in assay [1], in assay [2], in assay [3], in assay [6], in [7] and in assay [8] was “inactive” in each case. Also, the Potency entry in assay [9], in assay [10], in assay [11], in assay [12], in assay [13] and in assay [14] was “inactive” throughout. The Potency entry in [15], in assay [16], in assay [17] and in assay [19] was “inactive” in each case. The result in [4] and in assay [5] was inactive. In addition, in assay [18], the Potency is 27300 nM (active).

On to `Nc1ccc(F)c([N+](=O)[O-])c1`, for which the Potency entry in assay [1], in assay [2], in assay [3], in assay [6], in [7] and in assay [8] was “inactive” throughout. For the same compound, the Potency entry in assay [9], in assay [10], in assay [11], in assay [12], in [13] and in assay [14] was “inactive” in each case. The Potency entry in assay [15], in assay [16], in assay [17], in [18] and in assay [19] was “inactive” in each case. Further, the result in assay [4] and in [5] was inactive.

Turning to `CC/C=C(\C)C=O`, the Potency result in assay [1], in assay [2], in assay [3], in assay [6], in [7] and in assay [8] was “inactive” each time. The Potency entry in assay [9], in assay [10], in [11], in [12], in assay [13] and in assay [14] was “inactive” throughout. For the same compound, the Potency entry in assay [15], in [16], in assay [17], in assay [18] and in assay [19] was “inactive” each time. Also, the outcome in [4] and in [5] was inactive.

Regarding `Oc1ccc(Cl)c2cccnc12`, the Potency in [1] is 531 nM (active); in [2], 668 nM (active). The Potency entry in [3], in [6], in assay [7], in assay [8], in assay [9] and in assay [10] was “inactive” in each case. In addition, the Potency result in assay [11], in assay [12], in assay [13], in [14], in [15] and in [16] was “inactive” throughout. In addition, the Potency result in [18] and in assay [20] was “inactive” in each case. The result in assay [4] and in [5] was inactive.

As to `CC1(C)S[C@@H]2[C@H](NC(=O)C(c3ccccc3)S(=O)(=O)O)C(=O)N2[C@H]1C(=O)O` (stereo not given in full), the Potency result in assay [1], in assay [2], in assay [3], in assay [6], in assay [7] and in [8] was “inactive” throughout. Also, the Potency entry in [9], in [10], in assay [11], in assay [12], in [13] and in assay [14] was “inactive” in each case. The Potency entry in assay [15], in assay [16], in [18], in [20] and in assay [19] was “inactive” in each case. In addition, the result in assay [4] and in assay [5] was inactive.

For `CCCCNS(=O)(=O)c1ccc(C)cc1`, the Potency entry in assay [1], in [2], in [3], in [6], in assay [7] and in assay [8] was “inactive” in each case. Also, the Potency result in assay [9], in assay [10], in assay [11], in assay [12], in assay [13] and in assay [14] was “inactive” in each case. Moreover, the Potency entry in assay [15], in [16], in assay [18], in assay [20] and in assay [19] was “inactive” in each case. The outcome in [4] and in assay [5] was inactive.

With `NC(CS)C(=O)O` (stereo not given), the Potency entry in [1], in assay [2], in [3], in assay [6], in assay [7] and in [8] was “inactive” in each case. The Potency entry in assay [9], in assay [10], in assay [11], in assay [12], in [13] and in assay [14] was “inactive” throughout. Also, the Potency entry in assay [15], in [16], in assay [18], in assay [20] and in assay [19] was “inactive” each time. Moreover, the result in [4] and in assay [5] was inactive.

Consider `O=C1CCCc2c(O)cccc21`, for which the Potency result in assay [1], in [2], in assay [3], in [6], in assay [7] and in [8] was “inactive” each time. Moreover, the Potency entry in [9], in assay [10], in assay [11], in [12], in assay [13] and in assay [15] was “inactive” each time. In addition, the Potency entry in [16], in [17], in assay [18] and in assay [19] was “inactive” throughout. Also, the result in [4] and in assay [5] was inactive. Moreover, in assay [14], the Potency was 163 nM (active).

As for `Oc1ccc2c(c1)CCC2`, the Potency entry in assay [1], in assay [2], in assay [3], in assay [6], in [7] and in assay [8] was “inactive” throughout. Also, the Potency result in assay [9], in assay [10], in [11], in [12], in [13] and in assay [14] was “inactive” throughout. Besides, the Potency entry in assay [15], in assay [16], in assay [17], in assay [18] and in assay [19] was “inactive” in each case. In addition, the result in assay [4] and in assay [5] was inactive.

For the origin of these results see PubChem BioAssay (Tox21).
